For some of these results: Results with a measured potency or affinity are listed apart.

Holding throughout (parameters): scale not given: direction of the effect not stated beside the values
Assay [1] concerns the target Protein translocase subunit SecA (Escherichia coli (strain K12)) (UniProt P10408). Kind of assay: Assay to Identify E. coli SecA ATPase Inhibitors. The class given is functional. The conditions noted are these: 30 µM.
Assay [2] has as its target T1, Ubiquitin-activating enzyme e1, putative (Leishmania donovani (strain BPK282A1)) (UniProt E9BSI1).
T1 sequence (whole entry): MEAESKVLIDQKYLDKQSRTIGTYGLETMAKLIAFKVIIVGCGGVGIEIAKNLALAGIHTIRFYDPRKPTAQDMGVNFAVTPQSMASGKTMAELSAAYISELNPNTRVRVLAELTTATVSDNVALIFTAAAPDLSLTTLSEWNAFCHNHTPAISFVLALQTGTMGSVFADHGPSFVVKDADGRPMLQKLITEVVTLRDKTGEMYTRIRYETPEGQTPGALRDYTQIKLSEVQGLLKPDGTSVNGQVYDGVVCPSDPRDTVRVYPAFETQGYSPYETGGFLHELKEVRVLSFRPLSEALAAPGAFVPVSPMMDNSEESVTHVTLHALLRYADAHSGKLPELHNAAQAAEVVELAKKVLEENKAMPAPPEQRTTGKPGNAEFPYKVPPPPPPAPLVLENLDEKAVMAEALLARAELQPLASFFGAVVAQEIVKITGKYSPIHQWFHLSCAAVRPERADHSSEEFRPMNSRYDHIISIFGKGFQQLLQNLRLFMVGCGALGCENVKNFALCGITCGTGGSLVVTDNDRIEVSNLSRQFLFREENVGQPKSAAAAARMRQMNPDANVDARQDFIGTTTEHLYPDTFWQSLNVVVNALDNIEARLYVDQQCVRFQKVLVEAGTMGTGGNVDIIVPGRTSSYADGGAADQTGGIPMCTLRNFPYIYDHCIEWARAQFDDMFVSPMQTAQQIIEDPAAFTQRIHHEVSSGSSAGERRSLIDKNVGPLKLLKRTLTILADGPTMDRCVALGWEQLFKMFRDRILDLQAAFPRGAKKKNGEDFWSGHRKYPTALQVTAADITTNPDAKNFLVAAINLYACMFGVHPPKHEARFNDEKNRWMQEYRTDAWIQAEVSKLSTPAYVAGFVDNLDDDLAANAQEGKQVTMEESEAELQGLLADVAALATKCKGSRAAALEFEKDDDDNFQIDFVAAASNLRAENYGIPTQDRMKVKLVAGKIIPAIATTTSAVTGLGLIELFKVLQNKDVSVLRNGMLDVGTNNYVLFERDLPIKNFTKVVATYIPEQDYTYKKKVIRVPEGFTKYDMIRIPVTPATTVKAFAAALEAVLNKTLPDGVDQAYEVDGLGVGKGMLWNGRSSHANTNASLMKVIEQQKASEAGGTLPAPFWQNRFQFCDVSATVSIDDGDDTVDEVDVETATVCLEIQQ
The experiment in a line: Leishmania donovani Ubiquitin Activating Enzyme (LdE1). The class given is functional. As to conditions: 30 µM.

The target of assay [3] is AMP-activated protein kinase, AMPK (Homo sapiens) (UniProt P54646+O43741+P54619+Q9UGJ0+Q9Y478+Q13131+Q9UGI9). Kind of assay: AMP-dependent Kinase enzyme assay. An in vitro enzyme assay that detects ADP turnover that is directly proportional to AMPK activity. This uses naive AMPK that is activated during the assay with MK-8722. The class given is functional. The conditions noted are these: 30 µM.

For assay [4], the target named is Sialic acid-binding Ig-like lectin 9 (Homo sapiens) (UniProt Q9Y336). Kind of assay: Hs-Siglec9 ALPHAscreen SOP 20170721. The conditions noted are these: 10 µM. On the technique in general: In Alpha technology, singlet oxygen from a donor bead excites a nearby acceptor bead.
A further assay has as its system Trypanosoma cruzi. Kind of assay: Trypanosoma cruzi phosphomannomutase and mannose-1-phosphate guanylyltransferase assay. The class given is functional. The conditions noted are these: 10 µM.
The target in assay [5] is T2, Arginase-2, mitochondrial (Homo sapiens) (UniProt P78540).
T2 sequence (whole entry): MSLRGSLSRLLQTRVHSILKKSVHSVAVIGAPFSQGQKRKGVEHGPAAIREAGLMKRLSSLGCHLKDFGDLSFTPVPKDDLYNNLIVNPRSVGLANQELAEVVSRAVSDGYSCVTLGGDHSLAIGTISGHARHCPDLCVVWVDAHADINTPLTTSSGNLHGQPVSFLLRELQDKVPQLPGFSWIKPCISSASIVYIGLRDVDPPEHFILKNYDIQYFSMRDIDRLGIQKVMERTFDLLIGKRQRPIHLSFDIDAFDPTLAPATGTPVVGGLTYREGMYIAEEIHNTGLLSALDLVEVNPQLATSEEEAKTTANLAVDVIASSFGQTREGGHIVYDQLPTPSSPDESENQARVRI
Kind of assay: in vitro enzyme assay to detect the production of urea directly proportional to the activity of Arginase II. Note: in the data most compounds retested in dose-response had high values. The class given is functional. The conditions noted are these: 33.3 µM.

Assay [6] concerns the target T3, Proteasome subunit beta (Trypanosoma cruzi) (UniProt O96673).
T3 sequence (whole entry): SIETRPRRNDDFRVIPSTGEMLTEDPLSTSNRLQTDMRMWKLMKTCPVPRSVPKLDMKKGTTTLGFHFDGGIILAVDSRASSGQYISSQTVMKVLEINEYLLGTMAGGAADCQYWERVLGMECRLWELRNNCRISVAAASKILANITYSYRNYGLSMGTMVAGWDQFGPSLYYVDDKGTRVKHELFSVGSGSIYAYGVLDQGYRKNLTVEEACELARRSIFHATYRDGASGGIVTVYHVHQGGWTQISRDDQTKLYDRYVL
Kind of assay: Trypanosoma cruzi proteasome chymotrypsin-like activity (TcProtChymo) assay. Note: in the data most compounds retested in dose-response had high values. The class given is functional. The conditions noted are these: 9.37 µM.

The species named for another assay is Homo sapiens. The experiment in a line: To identify inhibition of the IFN signalling (Jak-Stat) pathway via expression of an eGFP reporter gene under the control of an IFN-stimulated response element (ISRE) containing MxA promoter. The class given is functional. As to conditions: 30 µM. In general terms: A reporter such as luciferase makes a cellular process visible.

Assay [7] deals with T4, Tyrosyl-tRNA synthetase, putative (Trypanosoma cruzi (strain CL Brener)) (UniProt Q4DSP6).
T4 sequence (whole entry): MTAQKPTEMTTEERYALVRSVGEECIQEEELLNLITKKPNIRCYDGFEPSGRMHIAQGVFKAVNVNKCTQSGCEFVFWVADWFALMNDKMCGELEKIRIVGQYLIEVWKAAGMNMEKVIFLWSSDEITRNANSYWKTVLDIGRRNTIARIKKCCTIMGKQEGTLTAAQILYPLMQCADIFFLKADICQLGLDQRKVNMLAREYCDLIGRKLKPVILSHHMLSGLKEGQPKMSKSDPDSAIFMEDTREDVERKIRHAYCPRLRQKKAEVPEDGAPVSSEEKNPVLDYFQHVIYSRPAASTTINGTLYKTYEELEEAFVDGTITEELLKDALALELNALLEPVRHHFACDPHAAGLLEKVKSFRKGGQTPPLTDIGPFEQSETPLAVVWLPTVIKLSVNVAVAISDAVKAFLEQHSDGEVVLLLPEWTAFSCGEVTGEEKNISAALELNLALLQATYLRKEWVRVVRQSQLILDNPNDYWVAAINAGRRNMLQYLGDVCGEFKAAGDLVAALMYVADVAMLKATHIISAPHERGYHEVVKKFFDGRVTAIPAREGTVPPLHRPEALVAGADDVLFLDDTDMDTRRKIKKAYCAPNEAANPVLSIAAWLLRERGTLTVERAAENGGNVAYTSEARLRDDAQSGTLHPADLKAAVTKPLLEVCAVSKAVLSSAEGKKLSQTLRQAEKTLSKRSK
Kind of assay: Trypanosoma cruzi tyrosyl tRNA synthetase (TcYRS) _High Tyrosine SOP. Note: in the data most compounds retested in dose-response had high values. The class given is functional. As to conditions: 30 µM.

Assay [8] deals with T4, Tyrosyl-tRNA synthetase, putative (Trypanosoma cruzi (strain CL Brener)). The experiment in a line: Trypanosoma cruzi tyrosyl tRNA synthetase (TcYRS) SOP. The class given is functional. As to conditions: 30 µM.
For assay [9], the target named is Chromo domain-containing protein 1 (Saccharomyces cerevisiae (strain ATCC 204508 / S288c) (Baker's yeast)) (UniProt P32657). The experiment in a line: ScCHD-1 Enzyme Inhibition Assay. Note: in the data most compounds retested in dose-response had high values. The class given is functional. As to conditions: 30 µM.
Chain of Chromo domain-containing protein 1 (Saccharomyces cerevisiae (strain ATCC 204508 / S288c) (Baker's yeast)) (P32657 whole entry, the tested form may be a part): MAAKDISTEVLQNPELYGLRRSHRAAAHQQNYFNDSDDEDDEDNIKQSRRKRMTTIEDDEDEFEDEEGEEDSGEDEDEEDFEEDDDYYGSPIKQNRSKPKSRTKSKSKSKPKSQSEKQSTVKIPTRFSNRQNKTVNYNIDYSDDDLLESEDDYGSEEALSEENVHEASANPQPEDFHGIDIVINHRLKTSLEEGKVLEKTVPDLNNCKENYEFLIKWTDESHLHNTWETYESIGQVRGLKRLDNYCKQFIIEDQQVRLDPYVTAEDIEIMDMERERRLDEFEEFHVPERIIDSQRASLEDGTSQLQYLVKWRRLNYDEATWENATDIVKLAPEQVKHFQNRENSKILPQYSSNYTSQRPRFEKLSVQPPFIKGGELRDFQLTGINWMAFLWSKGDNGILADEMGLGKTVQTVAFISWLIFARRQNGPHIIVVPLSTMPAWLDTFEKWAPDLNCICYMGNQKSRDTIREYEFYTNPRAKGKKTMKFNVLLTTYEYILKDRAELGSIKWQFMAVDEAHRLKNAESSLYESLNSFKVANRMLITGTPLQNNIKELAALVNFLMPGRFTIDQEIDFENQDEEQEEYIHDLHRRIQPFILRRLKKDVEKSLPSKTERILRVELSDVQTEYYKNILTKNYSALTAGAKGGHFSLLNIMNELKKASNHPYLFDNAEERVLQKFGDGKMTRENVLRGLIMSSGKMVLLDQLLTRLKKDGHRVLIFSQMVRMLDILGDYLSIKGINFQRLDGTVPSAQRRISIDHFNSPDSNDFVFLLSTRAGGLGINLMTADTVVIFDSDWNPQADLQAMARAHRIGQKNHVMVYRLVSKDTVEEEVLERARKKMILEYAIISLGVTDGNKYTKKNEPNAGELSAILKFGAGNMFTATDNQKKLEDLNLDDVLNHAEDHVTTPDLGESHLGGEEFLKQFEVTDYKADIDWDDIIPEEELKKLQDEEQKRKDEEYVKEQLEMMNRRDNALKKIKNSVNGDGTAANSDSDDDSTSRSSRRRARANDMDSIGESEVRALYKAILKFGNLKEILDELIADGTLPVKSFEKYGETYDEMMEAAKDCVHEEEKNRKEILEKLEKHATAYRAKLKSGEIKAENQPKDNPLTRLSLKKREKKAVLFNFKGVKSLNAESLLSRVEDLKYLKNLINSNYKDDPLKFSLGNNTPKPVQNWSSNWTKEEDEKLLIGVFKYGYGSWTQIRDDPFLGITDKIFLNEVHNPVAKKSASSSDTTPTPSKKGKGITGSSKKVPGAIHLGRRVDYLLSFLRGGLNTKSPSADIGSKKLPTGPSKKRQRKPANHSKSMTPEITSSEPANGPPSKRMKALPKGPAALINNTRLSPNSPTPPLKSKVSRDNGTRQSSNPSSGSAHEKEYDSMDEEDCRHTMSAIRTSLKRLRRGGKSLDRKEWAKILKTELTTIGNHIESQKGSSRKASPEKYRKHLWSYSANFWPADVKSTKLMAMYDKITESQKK

Chain of Protein translocase subunit SecA (Escherichia coli (strain K12)) (P10408 whole entry): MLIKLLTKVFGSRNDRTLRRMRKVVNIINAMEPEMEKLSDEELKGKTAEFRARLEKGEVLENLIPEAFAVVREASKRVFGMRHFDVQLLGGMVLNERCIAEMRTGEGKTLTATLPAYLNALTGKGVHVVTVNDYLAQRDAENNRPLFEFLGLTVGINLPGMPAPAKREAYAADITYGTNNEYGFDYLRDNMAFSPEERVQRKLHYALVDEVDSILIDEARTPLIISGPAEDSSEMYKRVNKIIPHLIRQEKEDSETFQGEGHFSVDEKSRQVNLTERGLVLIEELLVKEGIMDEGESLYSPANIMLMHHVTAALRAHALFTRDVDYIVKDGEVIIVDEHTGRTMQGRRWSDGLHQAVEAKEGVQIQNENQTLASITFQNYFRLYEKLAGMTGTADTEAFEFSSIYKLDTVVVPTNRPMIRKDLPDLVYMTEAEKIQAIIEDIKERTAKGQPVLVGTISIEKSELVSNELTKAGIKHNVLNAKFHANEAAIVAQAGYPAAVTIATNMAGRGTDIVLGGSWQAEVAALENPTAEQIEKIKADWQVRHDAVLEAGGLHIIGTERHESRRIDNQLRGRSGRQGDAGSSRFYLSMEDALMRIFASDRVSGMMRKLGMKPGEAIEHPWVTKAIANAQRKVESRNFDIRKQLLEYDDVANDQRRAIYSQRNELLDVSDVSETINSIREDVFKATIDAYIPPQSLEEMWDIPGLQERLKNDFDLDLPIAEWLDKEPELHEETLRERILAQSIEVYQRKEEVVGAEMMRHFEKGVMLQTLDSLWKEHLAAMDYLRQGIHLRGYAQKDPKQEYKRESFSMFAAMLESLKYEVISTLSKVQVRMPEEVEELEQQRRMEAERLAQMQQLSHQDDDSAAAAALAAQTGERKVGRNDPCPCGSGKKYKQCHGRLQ
Chain of Sialic acid-binding Ig-like lectin 9 (Homo sapiens) (Q9Y336 whole entry): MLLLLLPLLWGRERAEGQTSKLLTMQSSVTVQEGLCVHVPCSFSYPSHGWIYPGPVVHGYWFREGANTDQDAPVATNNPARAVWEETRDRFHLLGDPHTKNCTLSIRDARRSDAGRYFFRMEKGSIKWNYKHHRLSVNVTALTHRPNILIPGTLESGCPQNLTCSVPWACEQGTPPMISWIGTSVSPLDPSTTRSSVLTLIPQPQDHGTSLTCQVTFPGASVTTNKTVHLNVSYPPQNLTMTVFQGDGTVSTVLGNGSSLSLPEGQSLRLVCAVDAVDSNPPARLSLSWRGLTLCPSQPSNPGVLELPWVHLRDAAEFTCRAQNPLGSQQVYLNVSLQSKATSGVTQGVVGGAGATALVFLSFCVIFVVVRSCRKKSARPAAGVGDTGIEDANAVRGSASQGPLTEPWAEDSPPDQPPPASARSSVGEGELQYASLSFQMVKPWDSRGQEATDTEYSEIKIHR

As to `CCn1cc(CN2CCCN(C(=O)CCc3ccncc3)CC2)cn1`, the Percent Effect in assay [1] is -3.49%; in assay [2], 26%; in assay [3] it was -14.6%; in assay [4], 4.57%; in the assay with Trypanosoma cruzi, 1.87%; in assay [5], -0.712%. The Percent Effect in [6] is 5.91%; in the assay filed under Homo sapiens, 23.6%; in [7], 8.74%; in [8] it was 14.6%; in [9] it was -7.66%.
On to `CC(c1nc(C2CC2)no1)N1CCN(c2ccc(C#N)cn2)CC1` (stereo unspecified), for which the Percent Effect in assay [1] is 0.926%; in [2], 2.63%; in assay [3], 8.14%; in [4] it was 5.94%; with Trypanosoma cruzi, -4.58%; in assay [5] it was -4.73%. Also, the Percent Effect in assay [6] is 13.7%; in the assay filed under Homo sapiens, 10.8%; in assay [7], 2.13%; in assay [8] it was 7.79%; in assay [9] it was -2.39%.
In the case of `CC(C)c1nccn1CCCNC(=O)c1ccc(-c2cncnc2)nc1`, the Percent Effect in assay [1] was -0.347%; in assay [2], 8%; in assay [3], -10.9%; in assay [4] it was 8.21%; in the assay on Trypanosoma cruzi, 3.21%; in assay [5], 7.29%. Also, the Percent Effect is 16.2% in [6]; 17.9% in the assay listed under Homo sapiens; 4.92% in [7]; 13.6% in assay [8]; -5.5% in assay [9].
As to `O=C(O)CC1CN(Cc2ccccc2)CCO1` (stereo unspecified), the Percent Effect is -6.06% in [1]; 5.41% in assay [2]; 5.19% in assay [3]; -3.59% in [4]; -5.27% with Trypanosoma cruzi; 2.08% in assay [5]. The Percent Effect in [6] was 14.3%; in the assay listed under Homo sapiens it was 6.89%; in [7] it was 8.91%; in assay [8], 8.54%; in assay [9], -5.29%.
Regarding `Cc1cnn(CC2CCCCN2CC(=O)NCc2ccccn2)c1` (stereo unspecified), the Percent Effect in [1] is -2.64%; in assay [2], -2.63%; in assay [3] it was 6.62%; in assay [4], 0.337%; with Trypanosoma cruzi it was 7.11%; in assay [5] it was -1.18%. Also, the Percent Effect in assay [6] was 17.4%; in the assay listed under Homo sapiens it was -2.67%; in assay [7], 5.32%; in [8], 5.2%; in assay [9], -0.694%.
On to `COc1cc(C(=O)NC(CC(=O)O)c2cccs2)cc(Cl)c1OC` (stereo unspecified), for which the Percent Effect is -3% in assay [1]; 8.86% in assay [2]; 6.71% in [3]; -5.2% in assay [4]; -3.79% in the assay with Trypanosoma cruzi; 1.07% in assay [5]. The Percent Effect in assay [6] was 20.9%; in the assay listed under Homo sapiens, -0.746%; in [7] it was 2.08%; in [8] it was 5.06%; in [9], -25.4%.
Turning to `Cc1cc(CN(Cc2cccs2)CC2CCCO2)no1` (stereo unspecified), the Percent Effect was -4.05% in assay [1]; 1.27% in assay [2]; 10.8% in assay [3]; 3.07% in assay [4]; -1.33% with Trypanosoma cruzi; 4.95% in [5]. Moreover, the Percent Effect is 6% in [6]; 6.19% in the assay filed under Homo sapiens; -5.21% in assay [7]; 0% in assay [8]; 16.7% in assay [9].
Turning to `O=c1oc(-c2cccs2)nn1CC(O)c1ccc(F)cc1` (stereo unspecified), the Percent Effect in assay [1] was -3.82%; in assay [2], 0%; in assay [3], -2.3%; in assay [4] it was 3.88%; in the assay on Trypanosoma cruzi it was 3.41%; in assay [5], -1.04%. Further, the Percent Effect was 13.9% in assay [6]; 18.7% in the assay filed under Homo sapiens; 6.01% in [7]; 18.5% in assay [8]; -5.35% in assay [9].
`CCn1cc(NC(=O)C2CCN(Cc3noc(C(C)C)n3)CC2)cn1`: the Percent Effect in assay [1] was -2.1%; in [2], 8.86%; in [3], 0.341%; in assay [4], 3.03%; in the assay on Trypanosoma cruzi, -1.74%; in [5], -0.645%. Besides, the Percent Effect in assay [6] was 10.3%; in the assay filed under Homo sapiens, 8.77%; in assay [7] it was 9.38%; in [8], 22.8%; in assay [9], -19.2%.
Consider `CCS(=O)(=O)c1ccccc1N1CCC(NC(=O)c2ccc[nH]2)CC1`, for which the Percent Effect in assay [1] was -4.07%; in [2], 8.11%; in assay [3], 1.8%; in assay [4], 7.6%; with Trypanosoma cruzi, 6.78%; in [5], -7.95%. Besides, the Percent Effect is 2.15% in assay [6]; 13% in the assay listed under Homo sapiens; 8.91% in assay [7]; 18.3% in assay [8]; -1.36% in assay [9].
On to `CC(C)NC(=O)N1CCN(S(=O)(=O)C2CC2)CC2(CNC(=O)C2)C1` (stereo unspecified), for which the Percent Effect in assay [1] is -6.38%; in [2] it was 18.2%; in [3], 0.68%; in assay [4] it was 2.04%; with Trypanosoma cruzi, 4.63%; in [5], 0.645%. Further, the Percent Effect in assay [6] was 7.66%; in the assay filed under Homo sapiens it was 9.81%; in assay [7], 2.12%; in assay [8] it was 11.5%; in assay [9], -5.37%.

The record behind these values is ChEMBL document CHEMBL3988442, “University of Dundee, Small-Polar-MMV Screening Library” (2021).
